HPGD inh: HPGD (human) dehydrogenase inhibition; P15428; purified HPGD, NADH fluorescence kinetic, PGE2 substrate; Potency, µM, most hits filed as inhibitors; actives 4.3% (n = 150,000); active = well fitted inhibition curve with a large enough effect, not every such curve was filed as active; inconclusive = small, poorly fitted or top-dose-only effect, or another doubt; inactive = no such curve, though single readings can be large or run the other way
Target sequence (P15428 whole entry, looked up): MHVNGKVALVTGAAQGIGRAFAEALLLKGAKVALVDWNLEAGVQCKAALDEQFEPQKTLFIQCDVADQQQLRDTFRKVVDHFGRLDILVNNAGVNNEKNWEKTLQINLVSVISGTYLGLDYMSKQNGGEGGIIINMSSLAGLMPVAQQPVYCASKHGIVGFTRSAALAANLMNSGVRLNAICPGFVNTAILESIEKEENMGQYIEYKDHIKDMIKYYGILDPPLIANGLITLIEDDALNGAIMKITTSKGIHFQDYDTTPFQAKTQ
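NADH formation kinetics: reaction with 30 uM PGE2 and 1 mM NAD+ (final), 20 nM enzyme, Tris-HCl pH 8 with Tween 20, after 15 min compound preincubation at room temperature. Fluorescence change, last versus first of five reads.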
IMPase inh: membrane-permeable compound that blocks inositol monophosphatase; 120,000 tested, under 10 active; inhibition (IP1 accumulation), % at 46.1 µM; CHO-M1 cells, IP1 accumulation, HTRF TR-FRET ratio; P97697; active = well fitted curve in the direction sought with a large enough effect in the signal ratio, not every such curve was filed as active; inconclusive = small, poorly fitted or top-dose-only effect, or a change in a side signal; inactive = no such curve, though single readings can be large or run the other way; the % refers to the signal ratio;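 also: cells stimulated with carbachol in lithium chloride buffer; higher means more IMPase inhibition seen as more IP1 and lower FRET ratio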
Target sequence (P97697 whole entry, looked up): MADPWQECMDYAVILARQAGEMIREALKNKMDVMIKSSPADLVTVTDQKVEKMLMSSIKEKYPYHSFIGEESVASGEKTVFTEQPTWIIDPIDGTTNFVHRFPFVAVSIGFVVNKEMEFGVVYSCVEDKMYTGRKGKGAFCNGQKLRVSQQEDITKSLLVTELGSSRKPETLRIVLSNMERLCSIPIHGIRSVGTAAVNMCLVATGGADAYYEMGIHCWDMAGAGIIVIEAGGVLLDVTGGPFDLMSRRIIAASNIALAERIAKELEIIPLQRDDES
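Carbachol-driven Gq signalling in CHO-M1 cells (2000/well) generates IP1. Compounds that block IMPase raise IP1 and so reduce the FRET signal from Eu-anti-IP1 and d2-IP1 after a 10 min room-temperature lysis.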
ALDH1A1 inh: inhibitors of human aldehyde dehydrogenase 1A1; Purified ALDH1A1, NADH fluorescence, propionaldehyde substrate; Potency, µM (series often up to 75.3 µM), actives largely listed as inhibitors; actives 7.3% (n = 220,000); AID 1030; P00352; active = well fitted inhibition curve with a large enough effect, not every such curve was filed as active; inconclusive = small, poorly fitted or top-dose-only effect, or another doubt; inactive = no such curve, though single readings can be large or run the other way
HTT cytoprotect: Huntington cell model cytoprotection by ATP luminescence; PC12 HTT-Q103 induced, cytoprotection, ATP luminescence, 40 h; Potency, µM (doses to about 56.4 µM), actives largely listed as activators; actives 0.14% (n = 230,000); AID 1471; also: nearly all actives have a fitted effect of over 45% in size
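Cells were plated at 1500 per well in phenol red-free DMEM with 5% equine and 5% calf serum. Tebufenozide (100 nM final) and compounds were added, then ATPlite reagent, and luminescence was read.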
HttQ103 aggreg: mutant huntingtin aggregation inhibition; actives 1.1% (n = 220,000); AID 1688; PC12 HttQ103-GFP aggregates, Acumen cytometry, 40 h; Potency, µM (doses to about 46.1 µM), usual class: inhibitors; also: nearly all actives have a fitted effect of over 60% in size
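Using laser scanning cytometry, GFP-positive aggregates were counted after lysis of PC12 cells induced with 100 nM tebufenozide to express HTT exon 1 Q103–GFP. Compounds were tested in titration.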
IMPase Li cell: membrane-permeable IMPase blocker, potentiated with lithium | CHO-M1 cells, IP1 TR-FRET (IP-One), carbachol + lithium | actives 0.35% (n = 210,000) | Potency, µM (top dose mostly 59.4 µM), most hits filed as inhibitors | AID 1457;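 also: IP1 builds up when IMPase is blocked and the TR-FRET signal falls; nearly all actives have a fitted effect of over 50% in size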
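CHO cells stably expressing M1 receptor (2000/well) were cultured 16–30 h, then exposed to compounds with a small lithium addition for 30 min at 37C. IP1 was measured by TR-FRET competition; AC50 from Hill fits.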
Large screens that a line does not name were inactive. Hits are enriched below; roughly 9.4% of the tested compounds scored in any of these assays. Unless noted, calls follow the shape of the dose curve; as a rule, active = well fitted curve in the direction sought with a large enough effect; inconclusive = small, poorly fitted or top-dose-only effect, or another doubt; inactive = no such curve, though single readings can be large; an effect the other way counts as inactive or inconclusive.

CC(CN1CCCCC1)C(=O)NN (stereo not drawn)	none (no result: HPGD inh, IMPase inh)
COC(=O)C1CCN(CC(=O)Nc2cc(C)c3c(=O)oc4ccccc4c3n2)CC1	none (no result: HPGD inh, ALDH1A1 inh, HTT cytoprotect, HttQ103 aggreg, IMPase Li cell)
CCCCOc1ncnc2c1[nH]c1ccc(OC)cc12	none
COc1cc(OC)c(C2CC(=O)Nc3ccc4ccccc4c32)cc1OC (stereo not drawn)	none (no result: HPGD inh, ALDH1A1 inh, HTT cytoprotect, HttQ103 aggreg, IMPase Li cell)
Cc1cc(C)c2nc(NNC(=O)c3cc(-c4cccs4)nc4ccccc34)sc2c1	ALDH1A1 inh inconclusive, HttQ103 aggreg inconclusive (no result: IMPase inh, HTT cytoprotect)
CN(CCc1ccccn1)C(=O)CC1C(=O)NCCN1Cc1ccccc1C(F)(F)F (stereo not drawn)	ALDH1A1 inh inconclusive (no result: HPGD inh, IMPase inh)
C=CCNC(=S)NS(=O)(=O)c1cccs1	ALDH1A1 inh 18µM (no result: HPGD inh, IMPase inh, HTT cytoprotect)
Cc1cccc(N2CCN(C(=O)c3ccccn3)CC2C)c1 (stereo not drawn)	none (no result: HPGD inh, IMPase inh)
CC1(C)c2ssc(=S)c2-c2ccccc2N1C(=O)c1ccco1	none
COc1ccc2ccccc2c1C1CC(=O)N2CN(C)CSC2=C1C#N (stereo not drawn)	HPGD inh 6.3µM, ALDH1A1 inh 8.9µM
CCn1c2ccccc2c2nnc(SCC(=O)NC3CCS(=O)(=O)C3)nc21 (stereo not drawn)	HPGD inh 32µM
O=C(CCN1CCOCC1)c1ccc2c(c1)OCCO2	ALDH1A1 inh 0.45µM, HttQ103 aggreg inconclusive
O=C(NOC(=O)c1ccccc1)c1ccccc1	ALDH1A1 inh 20µM (no result: HPGD inh, IMPase inh, IMPase Li cell)
COc1cc(/C=C2\C(=O)N(c3ccc(S(N)(=O)=O)cc3)N=C2C)ccc1OC(=O)c1ccco1	ALDH1A1 inh inconclusive (no result: HPGD inh, IMPase inh)
CCCn1nnc(NC(=S)NC(=O)c2ccc(-c3ccc(Br)cc3)o2)n1	none (no result: HPGD inh, IMPase inh, ALDH1A1 inh, IMPase Li cell)
O=C1OC(c2ccccc2)=NC12CC2c1ccc(Cl)cc1 (stereo not drawn)	HPGD inh 28.2µM, ALDH1A1 inh 28.2µM (no result: IMPase inh, HTT cytoprotect)
CCn1c(CSc2nc3ccccc3s2)n[nH]c1=S	HPGD inh inconclusive, ALDH1A1 inh inconclusive
OC1(C(O)(c2ccc(-c3ccccc3)cc2)c2ccc(-c3ccccc3)cc2)CCCCC1	none (no result: IMPase inh, HttQ103 aggreg)
Cc1ccc(NC2=CC(c3ccccc3F)N(c3ccc(C)cc3)C2=O)cc1 (stereo not drawn)	none (no result: HPGD inh, ALDH1A1 inh, HTT cytoprotect, HttQ103 aggreg, IMPase Li cell)
O=[N+]([O-])c1ccc2nc(-c3ccccc3)oc2c1	ALDH1A1 inh inconclusive (no result: HPGD inh, IMPase inh)
COc1ccc(OC)c(N=C2C(=O)Nc3ccccc32)c1	none
CCCCCC(=O)N1c2ccccc2C(C)(c2ccccc2)CC1(C)C (stereo not drawn)	none (no result: HPGD inh, ALDH1A1 inh, HTT cytoprotect, HttQ103 aggreg, IMPase Li cell)
O=C(O)c1ccc(N/N=C/c2cccc(F)c2)cc1	HPGD inh inconclusive, ALDH1A1 inh 20µM (no result: IMPase inh)
COc1cccc(C2CC(=O)Nc3cc(OC)c(OC)c(OC)c32)c1OC(C)C (stereo not drawn)	none (no result: HPGD inh, ALDH1A1 inh, HTT cytoprotect, HttQ103 aggreg, IMPase Li cell)
O=C(C1CCCN(S(=O)(=O)c2cccc3nonc23)C1)N1CCN(c2cccc(C(F)(F)F)c2)CC1 (stereo not drawn)	none (no result: HPGD inh, ALDH1A1 inh, HTT cytoprotect, HttQ103 aggreg, IMPase Li cell)
Cc1ccc(C(=S)N2CCN(Cc3ccccc3)CC2)s1	ALDH1A1 inh 14µM (no result: HPGD inh, IMPase inh, HTT cytoprotect)
CCN(CC)S(=O)(=O)c1ccc(N2CCOCC2)c(NC(=O)c2cc(=O)[nH]c3ccccc23)c1	ALDH1A1 inh 14µM (no result: HPGD inh, IMPase inh)
O=C(COc1ccc(S(=O)(=O)N2CCCCC2)cc1)NCc1ccncc1	ALDH1A1 inh 22µM
Cc1nnc(NC(=O)CSc2nnc(Cc3cccn3C)n2C)s1	ALDH1A1 inh 22.4µM
Cc1ccccc1Cn1cnc2c(nnn2Cc2ccc(F)cc2)c1=O	none
CCOc1ccc(N2C(=O)CC(NC3CCCCNC3=O)C2=O)cc1 (stereo not drawn)	ALDH1A1 inh 20µM
O=C(CSc1ncnc2ccccc12)Nc1ccc2c(c1)OCO2	ALDH1A1 inh 11µM
O=C(O)CCCNC(=O)CC1S/C(=N/N=C/c2ccccc2O)NC1=O (stereo not drawn)	none (no result: HPGD inh, IMPase inh)
Cc1nn(Cc2ccccc2)c(Cl)c1C(=O)OC(C)C#N (stereo not drawn)	ALDH1A1 inh 22.4µM (no result: HPGD inh, IMPase inh)
N#C/C(=C/c1ccc(N2CCCCCC2)o1)c1cccc(F)c1	HPGD inh 25.1µM, ALDH1A1 inh 2µM, HTT cytoprotect inconclusive, HttQ103 aggreg inconclusive
CCOC(=O)CNC(=O)c1ccc(-c2nn(C)c(=O)c3ccccc23)cc1	none (no result: HPGD inh, ALDH1A1 inh, HTT cytoprotect, HttQ103 aggreg, IMPase Li cell)
Cc1ccc(S(=O)(=O)N(C)Cc2ccc(C(=O)NN=C(CC(C)C)CC(C)C)cc2)cc1	ALDH1A1 inh 7.1µM (no result: IMPase inh)

Screening data as filed in PubChem BioAssay.
